These results are taken from PubChem BioAssay AID1851 (National Center for Advancing Translational Sciences (NCATS), 2009).

Structures are written as SMILES. Screen size: about 16,000 compounds; about 5,100 (32%) were called active. Not shown: some 25% with an inconclusive outcome. Calls follow the shape of the dose curve; as a rule, active = well fitted curve in the direction sought with a large enough effect; inconclusive = small, poorly fitted or top-dose-only effect, or effect the other way; inactive = no such curve, though single readings can be large or run the other way. The list shows a part of the results. A structure can be active in one record and inactive in another.
% is scaled to controls: 0 for no effect and ±100 for the full control effect.

The target in the test is Cytochrome P450 3A4 (Homo sapiens) (UniProt P08684). Nature of the test: Cytochrome panel assay with activity outcomes. The settings on record: recombinant CYP, pro-luciferin dealkylation, luminescence, p450-cyp3a4; series mostly up to 57.1 µM.
Chain of Cytochrome P450 3A4 (Homo sapiens) (P08684 whole entry, looked up): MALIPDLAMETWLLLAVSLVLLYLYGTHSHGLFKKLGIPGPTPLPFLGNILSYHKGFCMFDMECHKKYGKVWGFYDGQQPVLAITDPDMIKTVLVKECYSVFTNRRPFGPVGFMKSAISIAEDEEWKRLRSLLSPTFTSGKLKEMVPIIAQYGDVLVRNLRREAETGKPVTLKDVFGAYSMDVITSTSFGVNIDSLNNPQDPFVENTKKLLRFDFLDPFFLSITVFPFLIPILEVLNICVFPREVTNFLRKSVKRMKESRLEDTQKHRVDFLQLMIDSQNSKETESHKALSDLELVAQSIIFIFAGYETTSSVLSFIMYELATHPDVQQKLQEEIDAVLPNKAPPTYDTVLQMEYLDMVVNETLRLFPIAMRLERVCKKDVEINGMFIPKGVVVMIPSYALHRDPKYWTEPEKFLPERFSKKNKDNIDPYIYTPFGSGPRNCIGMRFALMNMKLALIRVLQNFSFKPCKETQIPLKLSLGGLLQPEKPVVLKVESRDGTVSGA
As to `CCCCOC(=O)c1ccc(O)cc1`, the activity, negative = inhibition is -25.7% [at 25.6 µM] (inactive).

In the case of `CO[C@@H]1COC(=O)C/C=C\[C@H](C)[C@H](OC)COC(=O)[C@H]2CCCN2C(=O)C/C=C\[C@H]1C`, the activity, negative = inhibition was -14.8% [at 11.4 µM] (inactive). Regarding `O=[n+]1c2c(n([O-])c3cc(F)c(F)cc31)CCCC2`, the AC50 entry is “inactive”.

For `CN(C)c1ncnc2ccc(-c3cccc(C#N)c3)cc12`, the AC50 was 12.6 µM (active). Regarding `CC(C)C12CC[C@@]3(CC[C@H]4[C@@](C)(CCC[C@]4(C)C(=O)O)[C@@H]3C1)[C@@H](CN)C2`, the activity, negative = inhibition is -9.26% [at 11.4 µM] (inactive). In the case of `Cc1ccc(S(=O)(=O)N[C@H]2COC(=O)[C@@H](Cc3ccccc3)NC(=O)[C@@H](C)COC(=O)C/C=C\[C@@H]2C)cc1`, the AC50 is 3.98 µM (active) and the activity, negative = inhibition was -7.89% [at 11.4 µM] (inactive).

On to `Cc1cc(C(C)(C)CC(C)(C)C)ccc1OCCOCC[N+](C)(C)Cc1ccccc1`, for which the AC50 result was “inactive”. With `O=C(Nc1ccccc1C(=O)NCCc1ccccc1)c1ccco1`, the half-maximal activity concentration (AC50) was 14.1 µM (active). Consider `O=C(Nc1ccnc(-c2cccnc2)n1)c1cccc(Cl)c1Cl`, for which the AC50 is 4.47 µM (active). Consider `CC(C)(C)c1cc2c(O)c(c1)Cc1cc(C(C)(C)C)cc(c1O)Cc1cc(C(C)(C)C)cc(c1O)Cc1cc(C(C)(C)C)cc(c1O)Cc1cc(C(C)(C)C)cc(c1O)Cc1cc(C(C)(C)C)cc(c1O)Cc1cc(C(C)(C)C)cc(c1O)Cc1cc(C(C)(C)C)cc(c1O)C2`, for which the activity, negative = inhibition is -24.5% [at 11.4 µM] (inactive).

On to `Cn1c(=O)n(-c2cccc(Cl)c2)c(=O)c2c3c(sc21)COC(C)(C)C3`, for which the activity, negative = inhibition is -4.67% [at 2.29 µM] (inactive). Same read-out and setting: the value for `NC(N)=N[C@@H]1C(O)[C@H](N=C(N)N)[C@@H](O)C(O)[C@H]1O` (some centres undefined) was 12.2% [at 11.4 µM] (inactive).

With `O=C(O)c1ccccc1NCn1c(=S)sc2ccccc21`, the activity, negative = inhibition is -19.2% [at 11.4 µM] (inactive). Turning to `CCOC(=O)Nc1ccc(C)cc1NC(=O)OCC`, the activity, negative = inhibition is 4.11% [at 2.29 µM] (inactive). `COc1cccc(CSCC(=O)O)c1`: the activity, negative = inhibition was -5.22% [at 11.4 µM] (inactive).

Consider `CCC(C)C(NC(=O)OCc1ccccc1)C(=O)OCN1C(=O)c2ccccc2C1=O` (centres undefined), for which the AC50 was 7.08 µM (active).

For `CC1(C)OC(=O)C(=CNCC(O)c2ccccc2)C(=O)O1` (centres undefined), the activity, negative = inhibition is 20.4% [at 11.4 µM] (inactive). `Cc1ccc(S(=O)(=O)N[C@H](C(=O)N2CCC(C(=O)NCC(=O)O)CC2)C(C)C)cc1`: the AC50 entry was “inactive”. `CC1CCC(C(=O)O)([C@H](Br)C(=O)O)CC1` (some centres undefined): the activity, negative = inhibition is -2.61% [at 11.4 µM] (inactive).

`OC[C@@H]1NC[C@@H](O)[C@H]1O`: the AC50 (commonly the concentration at which the activity in the assay is half-maximal) is “inactive”. `O=C(O)[C@@H]1CS[C@@]2(CCCN(Cc3ccccc3)C2)N1`: the activity, negative = inhibition was 0.282% [at 11.4 µM] (inactive). For the molecule `COc1ccc(Cl)cc1NC(=O)C12CCC(C)(C(=O)O1)C2(C)C` (centres undefined), the AC50 is 15.8 µM (active). Consider `O=C(c1cc(-c2ccncc2)nc2ccccc12)N1CCN(c2ccc(N3CCOCC3)nn2)CC1`, for which the AC50 was 1.58 µM (active). Take `COc1ccc(S(=O)(=O)n2ccc(-c3cnc(-c4ccccc4)s3)n2)cc1`: the AC50 is 3.98 µM (active). Regarding `O=C(O)[C@@H]1CCCNC1`, the AC50 entry is “inactive”. On the same count and under the same terms, the value for `CCOC(=O)C1CCCN(S(=O)(=O)c2ccccc2)C1` (centres undefined) was “inactive”. As to `COC(=O)C1=C(N)Oc2cc(C)n(CC3CCCO3)c(=O)c2C1c1ccccc1OC` (centres undefined), the half-maximal activity concentration (AC50) was 6.31 µM (active). As to `c1ccc([P+](CC[P+](c2ccccc2)(c2ccccc2)c2ccccc2)(c2ccccc2)c2ccccc2)cc1`, the activity, negative = inhibition was 1.54% [at 11.4 µM] (inactive). As for `CCCS(=O)(=O)N1CCN(CC2CC=CCC2)CC1` (centres undefined), the AC50 result was “inactive”.

Turning to `COc1ccccc1N(CC(=O)NCC1CCCO1)C(=O)CNS(=O)(=O)c1ccc(C)cc1` (centres undefined), the AC50 was 7.94 µM (active). For the molecule `COc1ccc(NC(=O)Cn2cccc2)c(OC)c1`, the AC50 result is “inactive”. Same read-out and setting: next, `O=C(CN(Cc1ccco1)C(=O)c1cccc(Cl)c1)Nc1c(Cl)cc(Cl)cc1Cl`: 11.2 µM (active); `COc1ccc(-c2nc3cnc(N4CCOCC4)nc3n(Cc3cccs3)c2=O)cc1`: “inactive”; `N#CCCn1c(=O)cnc2cnc(N3CCNCC3)nc21`: “inactive”. As for `CC(=O)N1CCC2(CCCN(c3ccccn3)C2)CC1`, the AC50 result is “inactive”. As to `CC1=NCC[N@@+]1(CCc1ccccc1)Cc1ccccc1`, the activity, negative = inhibition is -18.6% [at 11.4 µM] (inactive). For `CC[C@@]1([N+](=O)[O-])C[C@H]2C=C[C@@H]1C2`, the activity, negative = inhibition is -4.49% [at 11.4 µM] (inactive). With `COc1cccc(CN2CCN(Cc3cc(OC)c(OC)cc3[N+](=O)[O-])CC2)c1`, the activity, negative = inhibition was -15.7% [at 2.29 µM] (inactive). As to `CCc1c(C)c(C#N)c2nc3ccccc3n2c1N1CCN(c2cc(C)ccn2)CC1`, the AC50 result is “inactive”.

As to `C[C@H]1C2=C3C(CC[C@H]4C(OCc5ccc(F)cc5C(F)(F)F)OC[C@](C)([C@@H]34)N(C(=O)OC(C)(C)C)C2)C(CO)C1CO` (some centres undefined), the AC50 was 15.8 µM (active). Same read-out and setting: next, `CCC/C=C(\CCC)C(NS(=O)(=O)c1ccc(Cl)cc1)c1ccccc1` (centres undefined): 7.94 µM (active); `CN(C)Cc1ccccc1-c1cc(NCc2ccccc2)ncn1`: “inactive”; `Cc1ccc(Nc2nc(-c3sc(NC(=O)c4ccc([N+](=O)[O-])cc4)nc3C)cs2)cc1`: 10 µM (active).
